From ChEMBL document CHEMBL4513135, “CO-ADD screening of IQOG CSIS (Spain) compounds”
Entries with a potency or affinity are not part of this list.

Columns and labels:
Staphylococcus aureus = conditions: Concentration 32 ug.mL-1; ASSAY_TEST Inhibition of Bacterial Growth; detection method Absorption (OD600); MEDIA CAMHB; plate type 384well; NBS; CORNING #3640; time 18 hr
Escherichia coli = conditions: Concentration 32 ug.mL-1; ASSAY_TEST Inhibition of Bacterial Growth; detection method Absorption (OD600); MEDIA CAMHB; plate type 384well; NBS; CORNING #3640; time 18 hr

SMILES | Inhibition (Staphylococcus aureus) [%] | Inhibition (Escherichia coli) [%]
Cc1cnc2ccc(Br)cn12 | 2.9 | 6.35
COc1ccc(C2c3c(ccc4ccccc34)OC(=NBr)C2(Br)C#N)cc1OC (stereo not given) | 13.88 | -20.35
Cc1ccc(C2c3ccc4ccccc4c3Oc3nc4c(c(N)c32)CCCC4)cc1 (stereo not given) | -4.73 | -12.25
COC1(N)Oc2ccc3ccccc3c2C(c2ccccc2)C1(Br)C#N (stereo not given) | 16.73 | 20.49
Cn1c(CO)cc2cc(OCCCC3CCN(Cc4ccccc4)CC3)ccc21 | 7.02 | -17.9
Cc1nc2c(cc1C#N)c(N)nn2C | 30.49 | 0.08
COc1nc2ccccc2cc1C=O | 17.37 | 18.39
Cc1[nH]c2ccc(OCc3ccccc3)cc2c1C(=O)NN | 3.15 | -5.77
COc1ccc(-c2cc(-c3cc4c(C)cc(C)cc4nc3Cl)cc(=O)[nH]2)cc1 | 21.85 | -16.03
CCOC(=O)c1c(C)[nH]c2ccc(OC)cc12 | -4.64 | 0.02
O=C1NC(=S)N/C1=C\c1ccccc1 | 13.95 | 8.87
COC(=O)C(=Cc1ccc(OC)cc1)NC(C)=O | 16.29 | 8.29
O=c1oc2cc(O)ccc2cc1-c1ccccc1 | 10.2 | 2.31
COc1ccc(CNNC(=O)c2cc3ccccc3[nH]2)cc1O | 5.63 | 2.63
NNC(=O)CCc1c[nH]c2ccccc12 | 1.93 | 6.66
Cc1n[nH]c2c1C(c1ccc([N+](=O)[O-])cc1)C(C#N)=C(N)O2 (stereo not given) | 4.71 | 12.5
Cc1nc2c3c(C)nn(-c4ccccc4)c3ncn2n1 | 11.24 | 12.68
CCOC(=O)C1=C(C)OC(N)=C(C#N)C1c1ccc([N+](=O)[O-])cc1 (stereo not given) | 16.31 | -9.87
C#CCn1c(N)c(C#N)c2cc(O)ccc21 | 28.27 | -2.03
CC1=N/C(=C(\C)c2ccccc2)C(=O)O1 | -1.19 | 0.61
CSC1=NC(=Cc2ccccc2)C(=O)N1C | 5.89 | 10.03
C#CCN(C)c1nc(Sc2ccccc2)c(C#N)c(-c2ccccc2)c1C#N | 6.49 | 1.09

SMILES | Inhibition (Staphylococcus aureus) [%] | Inhibition (Escherichia coli) [%]
C#CCNc1nc(NC2CCN(Cc3ccccc3)CC2)c(C#N)c(-c2ccccc2)c1C#N | -5.25 | -23.87
COc1ccc(CNNC(=O)c2cc3ccccc3[nH]2)cc1 | 2.37 | -1.53
N#Cc1c(N)nc(N)c(C#N)c1-c1ccccc1 | 24.97 | -10.66
CCOc1nc2nc3c(c(N)c2cc1C#N)CCCC3 | -2.29 | -2.83
C#CCN(C)Cc1cc2cc(OC)ccc2n1C | 33.86 | -8.2
c1ccc(Cn2ccc3ccccc32)cc1 | 7.36 | 11.73
CCOC(=O)c1c(C)nc(N)c(C#N)c1-c1cccs1 | 5.52 | -18.22
Cl.ClCCCC1CCNCC1 | 28.57 | 19.24
ClCCC1CCN(Cc2ccccc2)CC1 | 26.32 | 16.74
Cc1ccc(C(O)SNNc2ncnc3c2c(C)nn3-c2ccccc2)cc1 (stereo not given) | 5.38 | 11.97
Cc1nc2c3cnn(-c4ccccc4)c3nc(C)n2n1 | 14.43 | 10.35
C#CCNc1cccc(F)n1 | 34.2 | -22.48
Nc1nc(N)c(C=O)c(-c2ccccc2)c1C=O | 3.38 | 16.24
CCCC(C)NNC(=O)c1cc2ccccc2[nH]1 (stereo not given) | 2.06 | 3.83
Cn1c(C(=O)N2CCOCC2)cc2cc(OCCCC3CCN(Cc4ccccc4)CC3)ccc21 | 23.07 | -10.59
O=C(N[C@H]1CC[C@@H](Br)[C@@H](Br)C1)C(F)(F)F | 24.31 | -25.88
COc1cccc(C2C(C#N)=C(N)Oc3c2ccc2ccccc32)c1 (stereo not given) | 23.52 | -8.01
N#Cc1cc(C#N)c(Cl)nc1N | 11.29 | 7.53
CCOC(=O)C1=C(C)OC(N)=C(C#N)C1c1ccncc1 (stereo not given) | 26.79 | -33.19
COC(=O)C1CCN(Cc2ccccc2)CC1 | 27.51 | 11.49
O=C(Cc1c[nH]c2ccccc12)NN=C1CCCCCC1 | 10.21 | 6.07
Cn1ccnc1C1C2=C(CC(C)(C)CC2=O)Oc2nc3c(c(N)c21)CCC3 (stereo not given) | 12 | -19.85

SMILES | Inhibition (Staphylococcus aureus) [%] | Inhibition (Escherichia coli) [%]
O=C(Cc1c[nH]c2ccccc12)NN=Cc1ccccc1 | 3.3 | -3.03
N#Cc1c(N)nc(NCc2ccccc2)c(C#N)c1-c1ccccc1 | -2.03 | -5.8
Cc1ccc(C2c3ccc4ccccc4c3Oc3nc4c(c(N)c32)CCCC4)cc1.Cl (stereo not given) | -4.06 | 12.44
O=C(O)c1c[nH]c2ccccc12 | -3.47 | -2.29
N#Cc1c(N)nc(NCCCC2CCN(Cc3ccccc3)CC2)c(C#N)c1-c1ccccc1 | 56.22 | -16.73
N#CCC(=C(C#N)C#N)c1ccccc1 | 11.65 | 4.41
Cn1c(C(=O)NCc2ccccc2)cc2cc(OCCCC3CCN(Cc4ccccc4)CC3)ccc21 | 21.45 | -9.22
COc1nc2nc3c(c(N)c2cc1C#N)CCCC3.Cl | 7.17 | -4.74
Cc1ccc(C2CC2(N)C(=O)O)cc1.Cl (stereo not given) | 8.71 | 6.19
CCOC(=O)/C(C#N)=C\c1ccc([N+](=O)[O-])cc1 | 32.65 | 19.98
CNC(=O)c1c(Cl)c2cc(OCc3ccccc3)ccc2n1C | 21.87 | -12.2
CN(C)c1ccc(C(=NNC(=O)c2cc3ccccc3[nH]2)c2ccc(N(C)C)cc2)cc1 | -9.28 | -3.28
N#Cc1c(N)nc(N2CCOCC2)c(C#N)c1-c1ccccc1 | 7.58 | 0.53
CN1C/C(=C\Cl)n2c1c(C#N)c(-c1ccccc1)c(C#N)c2=O | 14.24 | -33.76
C#CCN(C)c1nc(NCC2CCN(Cc3ccccc3)CC2)c(C#N)c(-c2ccccc2)c1C#N | 6.97 | -2.4
CC#CCN(Cc1ccccc1)c1nc(N)c(C#N)c(-c2ccccc2)c1C#N | 17.54 | -2.98
CN(C)c1nc2nc3c(c(N)c2c(-c2ccccc2)c1C#N)CCCC3 | 5.71 | -1.51
O=C(N/N=C/c1c[nH]c2ccccc12)c1cc2ccccc2[nH]1 | 11.07 | 9.94
O=C1SC(SCc2ccccc2)=NC1=Cc1ccc2c(c1)OCO2 | 0.74 | 10.84
Cc1nc(NO)c2c(C)nn(-c3ccccc3)c2n1 | 6.32 | 4.93
CC1=NC(=Cc2ccccc2)C(=O)S1 | 13.03 | 9.12
Cl.N#Cc1c(N)nc(NCCO)c(C#N)c1-c1ccccc1 | 32.81 | -7.39

SMILES | Inhibition (Staphylococcus aureus) [%] | Inhibition (Escherichia coli) [%]
C=C1CN(Cc2ccccc2)c2c(C#N)c(-c3ccccc3)c(C#N)c(=N)n21 | 44.91 | -0.81
Nc1c2c(nc3c1C(c1ccc(Cl)c(Cl)c1)c1ccc4ccccc4c1O3)CCCC2 (stereo not given) | -15.84 | -11.77
C#CCN(C)Cc1cc2cc(OCCCCC3CCN(Cc4ccccc4)CC3)ccc2n1C | 38.42 | -8.55
O=C(N/N=C/c1cccc(Cl)c1)c1cc2ccccc2[nH]1 | -16.68 | -12.27
Nc1c2c(nc3c1C(c1c(Cl)cccc1Cl)c1ccc4ccccc4c1O3)CCCC2 (stereo not given) | 2.04 | 3.11
N#CC1=C(Cl)Oc2c(ccc3ccccc23)C1c1ccc([N+](=O)[O-])cc1 (stereo not given) | 7.21 | -24.25
Cn1ccnc1C1c2c(nc3c(c2N)CCC3)Oc2ccc3ccccc3c21 (stereo not given) | 25.1 | -9.44
CCOc1nc2nc(C)c(C=C3CCN(Cc4ccccc4)CC3)cc2c(-c2ccccc2)c1C#N | 33.88 | -8.83
NNC(=O)c1cc2ccccc2n1Cc1ccccc1 | -21.85 | -14.39
COc1ccc(C2C(C#N)=C(N)Oc3ccc4ccccc4c32)cc1OC (stereo not given) | 19.72 | -23.42
CC/C(C)=N/NC(=O)Cc1c[nH]c2ccccc12 | -7.02 | -3.01
COc1nc(Cl)c(C#N)c(-c2ccccc2)c1C#N | 35.41 | -14.05
O=C1OC(c2ccccc2)=NC1=Cc1ccc([N+](=O)[O-])cc1 | 5.7 | 7.71
O=C(N[C@H]1CC[C@H](O)CC1)c1ccccc1 | 23.34 | -10.8
COc1ccc2cc(C=O)c(Cl)nc2c1 | 17.7 | 25.34
Cc1ccc(C(O)SNNc2nc(C)nc3c2c(C)nn3-c2ccccc2)cc1 (stereo not given) | 4.03 | 5.46
Cl.N#Cc1cc(C#N)c(N2CCCC2)nc1Cl | 37.39 | -6.69
O=C(NN=Cc1c[nH]c2ccccc12)c1cccc2ccccc12 | 15.12 | 10.09
N#Cc1cc(C#N)c(N2CCC(O)CC2)nc1N | 5.78 | -26.11
